Shown are actives, neighbours in structure and some others; about 2.4% of the full set was active somewhere.
TNF death inh = TNF-alpha cell death inhibition in Jurkat FADD-/- cells | Jurkat FADD-/- TNF necroptosis rescue, ATP luminescence, 24 h; 0 = TNF only, 100 = no-TNF cells | activation (protection from cell death), % at 10 µM | hit rate 0.068% among 220,000;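 active means activation, meaning protection from cell death, of at least 50% relative to plate controls; inactive means activation below 50%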;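 further: necroptosis triggered by 40 ng/mL TNF-alpha added together with compound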
Mcl1 Noxa PPI = Mcl-1/Noxa interaction inhibition | AID 1022 | Q07820 | TR-FRET Mcl-1/Noxa peptide binding, 2 h | hit rate 1.5% among 220,000 | inhibition, % at 21.7 µM;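 active means compounds that cut the protein-peptide binding signal by more than 50% relative to plate controls in a single-dose test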;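 further: His-tagged Mcl-1 with rhodamine Noxa BH3 peptide and terbium anti-His antibody; 0% = Mcl-1 plus Noxa peptide wells and 100% = peptide-only wells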
Target sequence (Q07820 whole entry, looked up): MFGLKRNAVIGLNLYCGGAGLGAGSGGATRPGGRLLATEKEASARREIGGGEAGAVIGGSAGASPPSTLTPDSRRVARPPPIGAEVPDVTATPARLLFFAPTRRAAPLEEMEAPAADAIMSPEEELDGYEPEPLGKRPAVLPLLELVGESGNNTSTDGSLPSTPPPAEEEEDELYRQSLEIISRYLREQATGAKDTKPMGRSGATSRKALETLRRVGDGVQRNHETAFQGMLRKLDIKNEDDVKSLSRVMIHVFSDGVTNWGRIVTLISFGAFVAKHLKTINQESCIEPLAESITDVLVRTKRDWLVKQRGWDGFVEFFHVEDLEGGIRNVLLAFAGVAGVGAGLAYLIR
Mcl-1 Bim block = human Bim-Mcl-1 interaction inhibition; Bead-based flow cytometry, Bim peptide-Mcl-1 binding; AID 1009; Q07820; inhibition, % at 10 µM; hit rate 0.1% among 190,000; in the data active means inhibition above about 40%;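 further: 0% = no compound tracer wells and 100% = peptide blocker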
MCL1-BIM inh = disrupts human MCL1 binding to BIM-BH3 peptide | hit rate 0.68% among 320,000 | inhibition, % at 10.9 µM | AID 2057 | GST-MCL1 / FITC-Bim-BH3 fluorescence polarization | Q07820;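 active means inhibition above the mean inhibition of all tested compounds plus 3 SD, set per campaign, cut at about 40% in these data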;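 further: 0% = DMSO wells and 100% = unlabeled Bim-BH3 peptide control; higher means more loss of mP so more displacement of Bim peptide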
Mcl1-Bid inh = disrupts binding of human Mcl-1 to Bid peptide | Q07820 | TR-FRET Mcl-1/Bid-Dy647 peptide binding, 1536-well | inhibition, % at 21.7 µM | hit rate 0.97% among 220,000 | AID 1021;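 active means compounds that cut the binding signal by more than half at the single screening dose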;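 further: His-tagged Mcl-1 with europium anti-His antibody binding Bid BH3 peptide; 0% = Mcl-1 plus peptide wells and 100% = peptide-only wells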
zVAD death inh = blocks zVAD induced death of L929 cells | L929 zVAD necroptosis rescue, ATP luminescence, 24 h; with zVAD 60 µM | hit rate 0.38% among 220,000 | AID 1377 | viability rescue, % at 10 µM;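 active means activation, scaled between plate controls, above about 75%, limit read from the data; inactive means activation under that limit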;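 further: 0% = zVAD with DMSO and 100% = DMSO alone without zVAD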
* hit, by the source's call; nt = not tested or not shown; + = active, no number.

SMILES | TNF death inh | Mcl1 Noxa PPI | Mcl-1 Bim block | MCL1-BIM inh | Mcl1-Bid inh | zVAD death inh
CCN1C(=O)c2ccc(C(=O)Nc3ccc4c(c3)OCO4)cc2C1=O | nt | nt | nt | -6.6 | nt | nt
OCCCc1nc2n(n1)C(c1cccs1)C=C(c1ccc(Br)cc1)N2 (stereo not given) | -4.3 | 9.9 | 2.0 | + | -5.0 | 0.5
O=C(COc1coc(CN2CCc3ccccc32)cc1=O)Nc1cccc(F)c1 | nt | nt | nt | 5.0 | nt | nt
O=C(c1ccc2c(c1)OCO2)N(c1ccc(Br)cc1)C1C=CS(=O)(=O)C1 (stereo not given) | nt | nt | nt | -0.6 | nt | nt
CN(C)c1ccc(/C=N/NC(=O)c2cccc(C(=O)N/N=C/c3ccc(N(C)C)cc3)n2)cc1 | -1.2 | 82.2* | 5.0 | 3.9 | 45.3 | 0.2
O=C(CNC(=O)OCc1ccccc1)Oc1ccc2ccc(=O)oc2c1 | nt | nt | nt | 5.1 | nt | nt
COc1ccc(N/C(=N/c2nc(C)cc(C)n2)NC(=O)c2ccccc2)cc1 | 1.6 | 10.3 | nt | 5.2 | -0.1 | -0.3
Cc1ccc(-n2[nH]c(C)c(C=Nc3ccc(S(=O)(=O)Nc4nccs4)cc3)c2=O)cc1 | -4.7 | 9.5 | 1.0 | 7.8 | -65.5 | -0.6
O=C(CN1C(=O)COc2ccc(S(=O)(=O)N3CCCCCC3)cc21)NCc1ccc(F)cc1 | nt | nt | nt | -2.7 | nt | nt
COc1ccccc1NC(=O)COc1ccc(/C=N/NS(=O)(=O)c2ccc(C)cc2)cc1 | 0.4 | 0.8 | -5.0 | 3.9 | -23.8 | 2.2
O=C(NNS(=O)(=O)c1ccc(F)cc1)c1ccccc1O | nt | nt | nt | 8.2 | nt | nt
O=C(C1COc2ccccc2O1)N1CCc2ccccc21 (stereo not given) | 89.2* | 46.8 | 0.0 | 13.3 | -8.4 | 2.4
CC1CCCCN1CC(=O)Nc1ccc(N2CCCCCC2)cc1 (stereo not given) | 4.8 | 58.5* | -7.0 | 3.6 | 35.9 | 58.8
COc1cccc(CNc2nc3ccc(C)cc3n3cnnc23)c1 | 0.9 | -16.9 | nt | -4.2 | 97.8* | -0.7
COc1ccc(-c2csc(NC(=O)/C(N=Nc3ccccc3)=C(\C)O)n2)cc1 | 0.8 | 8.9 | 41.0* | -2.3 | -32.7 | 0.1
Cc1ccc(CNc2nc3ccc(C)cc3n3cnnc23)cc1 | -0.4 | 20.4 | -3.0 | -5.7 | 9.7 | 1.3
CCCCN(CC)CCNC(=O)c1cc2c(=O)n(C)c3ccccc3c2n1C | 4.4 | 42.0 | 0.0 | 5.2 | -25.1 | 74.6
Cc1ccc[n+](CC(=O)Nc2ccc([N+](=O)[O-])cc2)c1 | nt | nt | nt | 2.4 | nt | nt
N#CC1=C(SCC(=O)Nc2ccccc2)NC(=O)CC1c1ccc(O)cc1 (stereo not given) | 1.0 | -9.3 | 0.0 | 7.6 | -22.9 | 1.8
CC(C)n1nnnc1SCC(=O)N1CCN(C(=O)c2ccco2)CC1 | -0.1 | 3.3 | 93.0* | -3.6 | 4.1 | 0.1
CCCCN(CC)CCCNC(=O)c1cn(CC)c2ccc(S(=O)(=O)N3CCc4ccccc4C3)cc2c1=O | -14.7 | 29.5 | -1.0 | 5.1 | 8.6 | -1.2
Nc1nc(N2CCCCC2)nc(N(c2ccccc2)c2ccccc2)n1 | -1.0 | 7.5 | 1.0 | -1.8 | -12.7 | 0.0
COc1ccc2nc(S(=O)Cc3ncc(C)c(OC)c3C)[nH]c2c1 (stereo not given) | -0.5 | 84.4* | -1.0 | 19.8 | 11.3 | 0.1
O=C(COc1ccccc1)N=C1SC2CS(=O)(=O)CC2N1c1ccccc1F (stereo not given) | nt | nt | nt | 4.8 | nt | nt
FC(F)(F)c1cccc(NC(=S)Nc2cccc(NC(=S)Nc3cccc(C(F)(F)F)c3)n2)c1 | -3.5 | 17.7 | nt | 7.8 | -12.2 | 0.1
SMILES | TNF death inh | Mcl1 Noxa PPI | Mcl-1 Bim block | MCL1-BIM inh | Mcl1-Bid inh | zVAD death inh
Cn1c(SCC(=O)NC2(C#N)CCCCC2)nnc1-c1cccnc1 | nt | nt | nt | 6.7 | nt | nt
CC(C)NS(=O)(=O)c1ccc(OCC(=O)Nc2ccc(F)cc2)cc1 | 0.8 | 12.6 | 58.0* | 4.2 | -11.1 | 1.0
O=C1CSC(c2ccncc2)N1Cc1ccccc1 (stereo not given) | 0.1 | 22.2 | 0.0 | 4.2 | 92.8* | 1.6
CN(C)c1ccc(NC(=O)c2cccc(C(=O)Nc3ccc(N(C)C)cc3)n2)cc1 | 0.4 | 85.7* | 3.0 | 6.8 | -11.8 | 0.7
Cc1ccc2oc(=O)c3cnn(CC(=O)NC4CCC(C)CC4)c3c2c1 (stereo not given) | -0.5 | 8.8 | -2.0 | -7.2 | 34.5 | -0.2
Cc1ccc(S(=O)(=O)CCSc2cccc(C(=O)Nc3ccccc3C(=O)O)c2)cc1 | 1.3 | 68.3* | -1.0 | 22.1 | -9.9 | 0.3
COC(=O)COc1ccc(S(=O)(=O)NCc2ccccn2)cc1 | nt | nt | nt | 0.2 | nt | nt
O=C(/C=C1\C(=O)Nc2ccccc21)/C=C1\C(=O)Nc2ccccc21 | -19.9 | 102.2* | nt | nt | 91.5* | 5.4
CN1CCc2nc3sc(C(=O)C45CC6CC(CC(C6)C4)C5)c(N)c3cc2C1 | 2.7 | 57.8* | 0.0 | 28.0 | 85.3* | 48.2
O=C(N=Nc1c(O)[nH]c2ccc([N+](=O)[O-])cc12)c1cc(-c2ccccc2Cl)nc2ccccc12 | 1.9 | 76.6* | -4.0 | 4.5 | 96.0* | 1.4
O=C1N=c2ccccc2=C1c1sc(=S)n(-c2ccc(O)cc2)c1O | -1.9 | 70.0* | nt | 8.0 | 21.0 | 0.5
COCC1CCCC1OS(N)(=O)=O (stereo not given) | nt | nt | nt | 4.9 | nt | nt
O=C(/C=C/c1cccs1)Nc1nc(-c2ccccc2)cs1 | -8.3 | 15.0 | -4.0 | -1.9 | -15.9 | 1.3
COc1cccc(NC(=O)C2Cc3ccccc3CN2C(=O)c2ccco2)c1 (stereo not given) | nt | nt | nt | -8.2 | nt | nt
N#CCSc1ccccc1NC(=O)COc1ccc(-c2nnco2)cc1 | nt | nt | nt | -19.6 | nt | nt
Cc1cc(C)c2c(NC(=S)Nc3ccccc3)n[nH]c2n1 | 0.7 | 60.2* | 1.0 | 13.3 | -37.0 | -0.1
Clc1ccc(/C=C/c2nc(Cl)c(-c3ccc(Cl)cc3)c(Cl)n2)cc1 | -0.6 | -1.5 | nt | -8.5 | -12.4 | 1.4
O=C(CSc1ccc(Cl)cc1)N1N=CCC1c1ccccc1 (stereo not given) | 99.5* | -8.7 | nt | -0.4 | -14.8 | 64.6
O=C(O)C(O)c1ccccc1 (stereo not given) | nt | -13.2 | -1.0 | -3.2 | 8.0 | nt
CC(=O)Oc1ccc2c(C)c(CC(=O)N3CCN(C(=O)C4COc5ccccc5O4)CC3)c(=O)oc2c1C (stereo not given) | nt | nt | nt | 0.3 | nt | nt
COC(=O)/C(=C/c1ccco1)NC(=O)c1ccc(Br)o1 | -0.3 | 3.3 | -1.0 | 12.9 | -28.1 | 1.4
Cc1ccc(Cl)c2c1=NC(=O)C=2c1[nH]c(=S)[nH]c1O | -1.5 | 53.0* | 1.0 | 6.4 | -100.4 | 2.5
Cc1cccn2c(=O)c(/C=N/O)c(Nc3ccccc3F)nc12 | 0.7 | -28.5 | nt | -9.8 | 54.5* | 1.7
Cc1ccc(S(=O)(=O)NN2C(=O)/C(=C/c3cccn3C)SC2=S)cc1 | 0.6 | 53.7* | 6.0 | -77.8 | -19.5 | 1.8
Nc1c(C(=O)O)sc2nc3c(cc12)CCCC3 | -0.1 | -0.9 | nt | -1.3 | -48.9 | 0.2
Cc1cc(NC(=O)c2ccco2)ncc1NC(=O)CCc1ccccc1 | -2.0 | 26.7 | 0.0 | 8.4 | -19.8 | 0.0
Cc1ccc(NC(=O)c2cnccn2)cc1C | nt | nt | nt | -0.9 | nt | nt

From PubChem
